According to ChEMBL document CHEMBL1201862, “PubChem BioAssay data set” (2004):

Species: Homo sapiens
Assay: Quantitative High-Throughput Screen for Compounds Blocking the Interaction Between CBF-beta and RUNX1 for the Treatment of Acute Myeloid Leukemia: Summary. [Related pubchem assays (depositor defined):AID1477, AID504370, AID504374, AID504375]; call rule not given here
Format: functional

| Structure (SMILES) | Potency |
| --- | --- |
| CCCCn1c(NS(=O)(=O)c2ccccc2)c(C(=O)OCC)c2nc3ccccc3nc21 | 112 nM (active) |
| O=C(O)CCCC[C@@H]1SC[C@H]2NC(=O)N[C@@H]12 | 12600 nM (active) |
| O=C(O)CCCC[C@@H]1SC[C@@H]2NC(=O)N[C@@H]21 | 1780 nM (active) |
| CC1CC(NC(=O)C2C3CCC(O3)C2C(=O)O)CC(C)(C)C1 (centres undefined) | 112 nM (active) |
